Most compounds without a hit are left out; they make up all but 2.6% or so of the library.
PABP1 MLLE inh – inhibitors of microRNA-mediated deadenylation, human PABP1 MLLE binding; P11940; actives 0.36% (n = 360,000); inhibition, % at 20 µM; GST-MLLE / FITC-PAM2 fluorescence polarization; AID 588489; in the data active = inhibition above about 35%, passing the limit was not always enough
eIF4H inh – inhibitors of RNA binding by human eIF4H; inhibition, % at 35 µM; actives 0.94% (n = 290,000); AID 2012; Q15056; eIF4H fluorescence polarization binding assay;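 note: calls also rest on retests at 20 µM and on dose response follow-up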
ABCB6 inh 2 – human ABCB6 transporter inhibition | Q9NP58 | K562-ABCB6 porphyrin accumulation, flow cytometry, 1 h; stronger effect = lower value | fluorescence ratio to DMSO, % at 10 µM | actives 0.19% (n = 360,000) | AID 602162;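 active = fluorescence ratio to DMSO below 75%, the collection mean minus 3 SD; inconclusive = too few cells collected in the well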;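 note: signal is porphyrin accumulated inside mitochondria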
AI-2 QS mod – modulators of Vibrio harveyi AI-2 quorum sensing system; Vibrio harveyi JMH597 AI-2 luminescence/OD600 ratio, 9 h; stronger effect = lower value; strain lacks LuxN and CqsS sensors; 0 = neutral-control median; activity change, % at 7.5 µM; actives 0.4% (n = 300,000); AID 2094; in the data active = activity change below about -75%, passing the limit was not always enough; inconclusive = no clear call, values can overlap the other calls;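 note: luminescence divided by OD600 gain over 9 h not by final OD600 alone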
PABP FP inh – PABP-poly(A) binding inhibition; actives 1% (n = 290,000); PABP-poly(A) RNA binding, fluorescence polarization; calls only at 35 µM;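 note: calls also rest on retests at 20 µM and on dose response follow-up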
PHOSPHO1 block – inhibitors of human PHOSPHO1 phosphatase; Q8TCT1; recombinant PHOSPHO1, absorbance phosphatase assay; inhibition, % at 13.3 µM; actives 1.1% (n = 290,000); AID 1565; in the data active = inhibition above about 60%
Target sequence (Q8TCT1 whole entry, looked up): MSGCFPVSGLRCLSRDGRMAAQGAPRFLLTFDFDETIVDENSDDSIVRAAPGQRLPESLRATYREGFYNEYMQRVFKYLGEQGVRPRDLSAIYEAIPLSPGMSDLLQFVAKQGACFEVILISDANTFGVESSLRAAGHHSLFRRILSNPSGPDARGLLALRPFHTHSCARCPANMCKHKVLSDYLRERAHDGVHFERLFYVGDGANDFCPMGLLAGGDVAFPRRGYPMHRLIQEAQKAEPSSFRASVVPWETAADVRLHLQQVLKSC
Each line names hits and unclear results; the compound was inactive in the other large screens. Unless noted, the rule behind the calls is not given here.

CCCCCN(C(=O)CCC(=O)OCC(=O)Nc1ccc(C)cc1F)c1c(N)n(CCCC)c(=O)[nH]c1=O	none
O=C(Nc1ccc(Br)cc1F)c1nc[nH]c1C(=O)N1CCc2ccccc2C1	none (no result: eIF4H inh, AI-2 QS mod, PABP FP inh, PHOSPHO1 block)
COc1ccc(C(O)c2nc(-c3cccc(NC(C)=O)c3)cs2)cc1 (stereo not given)	none (no result: eIF4H inh, AI-2 QS mod, PABP FP inh, PHOSPHO1 block)
CCS(=O)(=O)c1ccc(C(=O)NC2CC2)c(Cl)c1Cl	PHOSPHO1 block 60
O=C(Nc1cccc(Cl)c1)Nc1csc([N+](=O)[O-])c1	AI-2 QS mod -91
COCCNC(=O)C1(C)CCCN(C(=O)c2ccccc2)C1 (stereo not given)	none (no result: eIF4H inh, AI-2 QS mod, PABP FP inh, PHOSPHO1 block)
COc1cccc(-c2cnc(C(O)c3ccc(Cl)c(Cl)c3)[nH]2)c1 (stereo not given)	none (no result: eIF4H inh, AI-2 QS mod, PABP FP inh, PHOSPHO1 block)
CN(C)c1ccc(O)c2c1CC1CC3[C@@H](N(C)C)C(=O)C(C(N)=O)C(=O)[C@]3(O)C(=O)C1C2=O (stereo not given in full)	none (no result: eIF4H inh, AI-2 QS mod, PABP FP inh, PHOSPHO1 block)
CCCSCC(=O)Nc1ncc2c(n1)-c1ccccc1CC2	eIF4H inh 58, PABP FP inh active
CC[n+]1ccc(C[n+]2ccccc2)c2ccccc21	PHOSPHO1 block 88 (no result: AI-2 QS mod)
COC(=O)C1(C)CCCC2(C)c3cc(OC)ccc3C(=O)C(Br)C12 (stereo not given)	none (no result: eIF4H inh, AI-2 QS mod, PABP FP inh, PHOSPHO1 block)
CC(=O)Nc1cccc(NC(=O)CCc2ccccc2)c1	none
CCCN(CCC)CCCNS(=O)(=O)c1ccc2c(c1)oc(=O)n2C	PHOSPHO1 block 62
CC(C)C[C@H]1CNC(=O)C(=O)N1C[C@@H]1CCCN1C[C@H](Cc1ccccc1)N1C[C@H](Cc2ccccc2)N(CCc2ccccc2)C(=O)C1=O	none (no result: PABP1 MLLE inh, eIF4H inh, AI-2 QS mod, PABP FP inh, PHOSPHO1 block)
CC12CCC(O)CC1=CCC1C2CCC2(C)C1CCC21CCC(=O)O1 (stereo not given)	eIF4H inh 11.7, PABP FP inh active
CC(=O)Nc1cccc(NC(=O)c2cc(-c3cccnc3)nc3ccc(Cl)cc23)c1	none
O=C(OCc1cc(Cl)ccc1OC(F)F)c1cncc(Br)c1	none
COc1ccc(NC(=O)c2cc(-c3cc(C)cc(F)c3)n[nH]2)cc1OC	none (no result: eIF4H inh, AI-2 QS mod, PABP FP inh, PHOSPHO1 block)
CN1CCN(C2CN(Cc3cn(Cc4ccccc4)nn3)S(=O)(=O)C2)CC1 (stereo not given)	none (no result: PABP1 MLLE inh, eIF4H inh, AI-2 QS mod, PABP FP inh, PHOSPHO1 block)
Cc1ccc(N2C(=O)CC(Sc3ncn[nH]3)C2=O)cc1C (stereo not given)	PHOSPHO1 block 105
CC1(C(=O)NS(=O)(=O)c2cccc(C#N)c2)CCN1C(=O)CCC1CCCC1 (stereo not given)	none (no result: eIF4H inh, AI-2 QS mod, PABP FP inh, PHOSPHO1 block)
COc1ccc(-c2csc(NC(=O)CSc3n[nH]c(N)n3)n2)cc1	PABP1 MLLE inh 37
CCOC(=O)C1(C)CCN1C(=O)c1ccc(N(C)C)cc1 (stereo not given)	none (no result: eIF4H inh, AI-2 QS mod, PABP FP inh, PHOSPHO1 block)
CCN(CC)C(=O)c1cccc(-c2csc(C(O)(c3ccccc3)C(F)(F)F)n2)c1 (stereo not given)	none (no result: eIF4H inh, AI-2 QS mod, PABP FP inh, PHOSPHO1 block)
CC(=O)NC(=S)NNC(=O)COc1ccc([N+](=O)[O-])cc1	PHOSPHO1 block 67
CCCNC(=O)C1(C)CCN(C(=O)c2ccccc2OC)C1 (stereo not given)	none (no result: eIF4H inh, AI-2 QS mod, PABP FP inh, PHOSPHO1 block)
CSc1ccc(OC2(C)CCN(Cc3ccc(C(C)C)cc3)C2)cc1 (stereo not given)	none (no result: eIF4H inh, AI-2 QS mod, PABP FP inh, PHOSPHO1 block)
c1cncc(-c2nnc(-c3cccnc3)nn2)c1	PABP1 MLLE inh 40.5, PHOSPHO1 block 66.0
Cc1c(C(=O)NCc2ccc(F)cc2)sc(=O)n1Cc1ccccc1	none (no result: eIF4H inh, AI-2 QS mod, PABP FP inh, PHOSPHO1 block)
CC1CC(C)CN(c2ccc(-n3cnnn3)cc2[N+](=O)[O-])C1 (stereo not given)	PHOSPHO1 block 60
COc1ccccc1C(=O)N1CCN(C(=O)[C@H]2O[C@@H](n3ccc(N)nc3=O)[C@H](O)[C@@H]2O)CC1	none (no result: eIF4H inh, AI-2 QS mod, PABP FP inh, PHOSPHO1 block)
CC(C)c1cc(=O)n2[nH]c(SCc3ccccc3)nc2n1	PHOSPHO1 block 63
COc1cc(/C=C2\SC(=O)N(CC(=O)Nc3cccc(C)c3)C2=O)cc([N+](=O)[O-])c1O	PHOSPHO1 block 62 (no result: AI-2 QS mod)
Cc1ccc2c(c1)N(CCCC(=O)NCc1ccc3c(c1)OCO3)C(=O)CO2	none
C=CCNc1sc(C(=O)c2ccccc2)c(N)c1C#N	PHOSPHO1 block 96
CN(C)c1ccc(O)c2c1CC1CC3C(N(C)C)C(=O)C(C(N)=O)=C(O)[C@@]3(O)C(=O)C1=C2O (stereo not given in full)	AI-2 QS mod -120.2 (no result: eIF4H inh, PABP FP inh, PHOSPHO1 block)
COc1ccc(C2=NN(C(=O)CCCC(=O)O)C(c3cn(-c4ccccc4)nc3-c3ccccc3)C2)cc1 (stereo not given)	eIF4H inh 74
COCCOC(=O)N1CCCCC1c1cc(C(=O)NCc2ccc(Cl)c(Cl)c2)no1 (stereo not given)	none (no result: eIF4H inh, AI-2 QS mod, PABP FP inh, PHOSPHO1 block)
Cc1cc(C)c(C)c(C(=O)CSc2nnc(C)c(=O)[nH]2)c1C	PHOSPHO1 block 89 (no result: PABP1 MLLE inh, ABCB6 inh 2, AI-2 QS mod)
C=CCn1c(-c2csc3ccccc23)n[nH]c1=S	PHOSPHO1 block 102
O=C1CS/C(=N\N=C\c2ccco2)N1c1ccccc1	eIF4H inh 85.0, PABP FP inh active
CC(=O)c1ccc(NC(=O)CCCN2C(=O)COc3ccc(C)cc32)cc1	PHOSPHO1 block 70
COC1=C/C(=C/c2c(O)c(C#N)c3ccccn23)C=CC1=O	PABP FP inh active
COc1cc(C(=O)N=c2sccn2C)c([N+](=O)[O-])cc1OC	none
O=C(COC(=O)c1ccc(F)cc1F)Nc1ccc2[nH]c(=O)[nH]c2c1	none
CC(Oc1cc2oc(=O)c3c(c2cc1Cl)CCCC3)C(=O)NCc1cccnc1 (stereo not given)	none
O=c1[nH]c(CN2CCCCC2)ccc1O	PABP1 MLLE inh 45 (no result: eIF4H inh, AI-2 QS mod, PABP FP inh, PHOSPHO1 block)
Cc1cc(C)nc(N/N=C/c2ccccc2OCc2ccccc2)n1	PABP FP inh active
O=C(Nc1cccc(OC(F)(F)F)c1)C1Cc2c(-c3ccc(Cl)cc3)ccnc2O1 (stereo not given)	none (no result: eIF4H inh, AI-2 QS mod, PABP FP inh, PHOSPHO1 block)
Brc1cccc(OCCSc2ncccn2)c1	AI-2 QS mod -82
CN(C)c1nc(N)nc(CSc2nnnn2-c2ccc(Cl)cc2)n1	none (no result: eIF4H inh, AI-2 QS mod, PABP FP inh, PHOSPHO1 block)
O=C(CCCCl)Oc1ccc2cc(-c3ccc4ccccc4n3)c(=O)oc2c1	eIF4H inh 52
Cc1cc(NC(=O)c2ccc3sc([C@@H]4O[C@H](CO)[C@H](O)[C@H](O)[C@H]4O)nc3c2)no1	none (no result: eIF4H inh, AI-2 QS mod, PABP FP inh, PHOSPHO1 block)
Cc1cccc(N2C(=O)CC(Sc3ncn[nH]3)C2=O)c1 (stereo not given)	none
O=[N+]([O-])c1ccc2[nH]c3c(c2c1)CCCC3	none
CCCCNC(=O)C1(C)CCCCCN1Cc1cc2ccccc2o1 (stereo not given)	none (no result: eIF4H inh, AI-2 QS mod, PABP FP inh, PHOSPHO1 block)
Cc1nc2ccccc2c(=O)n1NC(=O)COc1ccccc1	none
Cc1ccc(S(=O)(=O)N2CCN(C(=O)CSc3nnc(C)c(=O)[nH]3)CC2)cc1	PHOSPHO1 block 90
COc1cccc(NC(=O)CSc2nnc(-c3cccc(OC(C)C)c3)n2N)c1	PHOSPHO1 block 88
C#CC(=O)N(c1ccc(OC)c(OC)c1)C(C(=O)NC1CCCC1)c1cccs1 (stereo not given)	ABCB6 inh 2 55
O=C(CCCSc1nc2ccccc2c(=O)[nH]1)c1ccc(F)cc1	eIF4H inh 84
C=CCn1c(C)cc(C(=O)CSc2n[nH]c(N)n2)c1C	PHOSPHO1 block 62
O=C(Nc1ncc2c(n1)-c1ccccc1CC2)c1ccc(Cl)cc1	none
O=C(O)CN1C(=O)c2cccc3c(Br)ccc1c23	none

Bioassay records from PubChem.
